Screening results (PubChem)
Shown are actives, neighbours in structure and some others; about 1.8% of the full set was active somewhere.
Cardio protect: protects H9c2 cardiomyocytes from peroxide injury | protection from H2O2 cell death, % at 20 µM | H2O2 injury protection, ATPLite, 2 h | AID 588492 | 360,000 compounds, 0.63% hits;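 active = compounds giving at least 50% protection of heart cells from peroxide-induced death in the single-dose screen, raw or plate-pattern-corrected value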;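 also: 0% = DMSO wells with peroxide and 100% = DMSO wells without peroxide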
HDAC3 inh: human HDAC3 inhibition; AID 2718; 320,000 compounds, 0.15% hits; inhibition, % at 8.3 µM; recombinant HDAC3, fluorogenic peptide/trypsin coupled, fluorescence; in the data active = inhibition above about 26%, passing the limit was not always enough; inconclusive = no clear call, values can overlap the other calls
GRK2 inh: human GRK2 inhibition via aptamer displacement; 330,000 compounds, 0.59% hits; inhibition of aptamer binding, % at 10 µM; bead flow cytometry, FAM-aptamer displacement from GRK2;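 active = inhibition of aptamer binding above 40%, roughly 3 SD of noise, on plates passing a quality check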;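 also: median bead fluorescence of bound FAM aptamer so fluorescent compounds give negative values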
Neddylation inh: blocks human cullin neddylation | P61081+Q13564 | TR-FRET cullin neddylation, biochemical | inhibition, % at 25 µM | 360,000 compounds, 0.58% hits; in the data active = inhibition above about 36%
Target sequence (P61081 whole entry, looked up): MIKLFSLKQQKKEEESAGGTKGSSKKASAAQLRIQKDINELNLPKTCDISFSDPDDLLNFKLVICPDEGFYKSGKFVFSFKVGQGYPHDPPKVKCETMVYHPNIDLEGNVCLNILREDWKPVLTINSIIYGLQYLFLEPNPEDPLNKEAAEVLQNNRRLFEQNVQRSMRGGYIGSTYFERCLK
Target sequence (Q13564 whole entry, looked up): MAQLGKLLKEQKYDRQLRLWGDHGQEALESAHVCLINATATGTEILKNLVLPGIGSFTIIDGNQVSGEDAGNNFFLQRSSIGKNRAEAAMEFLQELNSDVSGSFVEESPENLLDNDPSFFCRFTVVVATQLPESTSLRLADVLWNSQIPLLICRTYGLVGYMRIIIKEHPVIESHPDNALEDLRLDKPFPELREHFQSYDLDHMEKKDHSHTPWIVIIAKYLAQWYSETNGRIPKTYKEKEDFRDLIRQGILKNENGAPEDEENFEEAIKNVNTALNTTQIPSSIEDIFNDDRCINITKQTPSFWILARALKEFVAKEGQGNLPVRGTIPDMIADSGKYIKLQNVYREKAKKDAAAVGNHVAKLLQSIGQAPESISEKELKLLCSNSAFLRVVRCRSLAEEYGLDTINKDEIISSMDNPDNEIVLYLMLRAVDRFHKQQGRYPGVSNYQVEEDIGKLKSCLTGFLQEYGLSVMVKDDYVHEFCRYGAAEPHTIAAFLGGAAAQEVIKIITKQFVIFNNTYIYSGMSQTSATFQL
* = called active by the depositor; ? = inconclusive; . = not tested or not shown.

SMILES	Cardio protect	HDAC3 inh	GRK2 inh	Neddylation inh
CNc1ncnc2c1ncn2[C@H]1CN(Cc2ccc(OC)cc2)C[C@@H](CO)O1	-0.4	.	.	-2.6
CCN(CC(=O)NCc1cccs1)C(=O)/C=C/c1cccc(OC)c1OC	-1.8	-3.9	0.0	45.6*
O=C(NCCO)c1ccc2c3n(nc2c1)-c1ccc(Cl)cc1CO3	-4.7	-8.7	3.0	15.6
C/C(=N\Nc1ccc(C(=O)O)cc1)c1ccc(-n2ccnc2)cc1	4.8	-0.6	0.0	-20.4
Cc1ccc(C(=O)O)cc1N=Cc1cc(Br)cc(Br)c1O	76.7*	-4.5	6.0	40.6*
O=C(N/N=C/c1ccccn1)c1cc(-c2ccc(Cl)s2)[nH]n1	59.2*	-5.5	0.0	-4.2
CC1(C)CC2C1CCC1(O)CC2(C)CCC1N(O)c1ccc(C(=O)NCCO)cn1 (stereo not drawn)	50.8*	-5.3	2.0	-3.7
CC1=[N+](C)c2ccc3ccccc3c2C1(C)C	-35.3	2.0	22.0	44.1*
CN(C)c1ccc(C(C(=O)NCC2CCCO2)N(Cc2ccccc2)C(=O)c2snc(C(N)=O)c2N)cc1 (stereo not drawn)	51.4*	1.8	1.0	-5.3
COc1ccc(C2=Nn3c(nnc3-c3ccccn3)SC2)cc1	14.2	8.1	3.0	-14.9
Cc1cc(C)c2c(c1)c1nnc(SCCN3CCCCC3)nc1n2C	-0.7	.	.	-48.9
CC[C@H]1CC2CN3CCc4c([nH]c5c([C@H]6C[C@H]7[C@H](CC)CN(C)[C@@H](Cc8c6[nH]c6ccccc86)[C@H]7C(=O)OC)c(OC)ccc45)C(C(=O)OC)(C2)C13	.	3.6	0.0	.
COc1ccc(N(C)C(=O)Cc2c(C(=O)O)n(C)c3ccccc23)c(OC)c1	2.2	-1.6	1.0	10.5
Cc1nc2ccccc2c(=O)n1CCc1ccccc1	2.0	-1.8	6.0	-0.7
CCOc1cc(/C=N/NC(=O)c2nnn(-c3nonc3N)c2C)ccc1OCc1ccc(F)cc1	-3.7	-8.6	0.0	.
CC(C)n1cc(/C=N/Nc2ccc(C(=O)O)cc2)c2ccccc21	-1.2	3.3	0.0	43.3*
O=C(NC1(C(F)(F)F)NC(=O)N(Cc2ccccc2)C1=O)c1cccs1 (stereo not drawn)	3.4	-4.5	1.0	-6.0
COc1ccc2oc(C(=O)OCC(=O)N(C)CC(=O)Nc3ccc(F)cc3)c(C)c2c1	-2.2	-2.7	8.0	46.6*
Cn1nccc1-c1ccc(C(=O)NCc2ccco2)c2occc12	-3.7	.	.	-0.8
Oc1ccc2oc3c(c2c1C=NCc1ccncc1)CCCC3	66.9*	9.3	6.0	18.1
O=C(NNC(=S)NC(=O)c1cccc([N+](=O)[O-])c1)c1ccc(Br)cc1	55.8*	.	0.0	-23.8
COc1ccc(NC(=O)c2ccc3c(c2)NC(=O)CS3)cc1	-4.3	2.6	3.0	6.0
CC(=O)N1C(O)CC(C)N1c1ccccc1 (stereo not drawn)	2.6	-4.8	1.0	5.4
Cc1ccc(COc2ccccc2-c2cc(C(=O)N/N=C/c3cccnc3)[nH]n2)cc1	50.2*	8.2	0.0	-3.9
Cc1ccc(OCCCC(=O)N(C)CC(=O)Nc2ccccc2Cl)cc1	1.1	4.6	1.0	10.5
SMILES	Cardio protect	HDAC3 inh	GRK2 inh	Neddylation inh
C=CC[C@@H](CC(=O)N(CCO)Cc1ccccc1)C(=O)N[C@H](COC(=O)[C@@H](CC=C)CC(=O)OC(C)(C)C)Cc1c[nH]c2ccccc12	-9.3	50.2*	1.0	-27.5
CCCNC(=O)c1ccc2c(=O)c(O)c(-c3ccc(Cl)c([N+](=O)[O-])c3)[nH]c2c1	68.3*	-2.8	1.0	-13.9
CN(Cc1ccc(F)cc1)C(=O)c1ccc(NC(=O)CC2SC(N3CCCC3)=NC2=O)cc1 (stereo not drawn)	-3.5	3.4	1.0	-0.8
CCCCC(CC)c1nnc(NC(=O)c2cccs2)s1 (stereo not drawn)	7.3	.	.	-7.9
Cc1ccc(-c2noc(N=O)c2NO)cc1	3.0	6.0	1.0	-22.7
Cc1cc(=O)oc2ccc(OC(=O)CC(C)C)cc12	4.6	-2.3	0.0	3.3
CN(c1ccccc1)S(=O)(=O)c1ccc(C(=O)N2CCc3ccccc3C2)cc1	-1.2	1.0	0.0	2.8
O=C(CCCC(=O)c1ccc(F)cc1)c1ccc(F)cc1	-7.1	0.8	0.0	-9.9
CCOc1cc(C(=O)OC(C)C(=O)Nc2ccc(S(N)(=O)=O)cc2)ccc1OCC(=O)N1CCOCC1 (stereo not drawn)	-5.6	3.4	0.0	5.1
Cn1c(C(=O)Nc2ccc3c(c2)OCCO3)cc2c(=O)n(C)c3ccccc3c21	95.2*	5.9	2.0	-26.5
C[C@@H]1CCCCO[C@H](CN(C)C(=O)Cc2ccccc2)[C@@H](C)CN([C@H](C)CO)C(=O)c2cc(NC(=O)Nc3ccccc3)ccc2O1	9.1	.	.	-5.3
CN(C)c1ccc(Cl)c(NC(N)=S)c1	6.7	.	.	-11.8
N=C(N)n1ncc2c1CCCC2=O	.	.	.	1.0
COc1cc(/C=C2\SC(N)=NC2=O)ccc1OCC(=O)Nc1ccccc1C	53.8*	-9.1	0.0	6.2
Cc1cc(C)c2ccc(N)nc2c1O	60.3*	4.3	6.0	-4.8
COC1=CC(=O)C[C@@H](C)[C@]12Oc1c(Cl)c(OC)cc(OC)c1C2=O	11.5	-8.7	4.0	46.0*
CC(C)c1ccccc1N=C1SCCCN1C(=O)c1cccc(N2C(=O)CCC2=O)c1	0.6	16.5	4.0	8.6
C[C@@H]1ON(C)[C@H]2C[C@H]3c4[nH]c5ccc(-c6ccc7c(c6)OCO7)cc5c4CCN3C[C@@H]12	62.2*	.	.	28.6
N=c1c(C(=O)NCCN2CCOCC2)cc2c(=O)n3ccccc3nc2n1Cc1ccc(F)cc1	17.3	-0.5	1.0	73.3*
C#CCOc1nc(Nc2cccc([N+](=O)[O-])c2)nc(OCC#C)n1	56.0*	-10.4	2.0	-26.2
COC(=O)c1cc2ccc(OC)cc2c2cc(OC)c(OC)cc12	55.1*	-7.9	1.0	.
O=C(N/N=C/c1cn(Cc2cccc(F)c2)c2ccccc12)c1cc(O)cc(O)c1	-7.8	-3.8	89.0*	39.0
COc1cc(/C=N/NC(=O)c2cccnc2)ccc1OS(=O)(=O)c1ccc(F)cc1	84.8*	-1.4	1.0	-15.3
CCCN1Cc2cccc(C(N)=O)c2C1=O	58.8*	2.2	0.0	2.4
O=C(Nc1ccc2c(c1)OCCO2)C1c2ccccc2OCC(=O)N1Cc1ccco1 (stereo not drawn)	.	.	.	-5.5
SMILES	Cardio protect	HDAC3 inh	GRK2 inh	Neddylation inh
Cc1ccc(S(=O)(=O)NCCCCCC(=O)NC(C)(C)CO)cc1	3.0	9.5	1.0	-0.5
NS(=O)(=O)c1ccc2nc(NC(=O)c3ccncc3)sc2c1	-13.1	-1.8	10.0	9.1
Cc1ccnc(NC(=O)c2ccc(NC(=O)CC3SC(N4CCCC4)=NC3=O)cc2)c1 (stereo not drawn)	4.1	2.1	4.0	13.2
COc1ccccc1CNc1nc(NCC2CC2)nc2ccsc12	-27.1	.	.	-4.3
O=C(O)C1Nc2ccc(Br)cc2C2C=CCC12 (stereo not drawn)	0.9	7.0	77.0*	-38.9
CCCc1cc(NCc2ccccn2)n2c(nc3ccccc32)c1C#N	12.1	-11.1	3.0	.
c1ccc(Cn2nnnc2C(c2cccnc2)N2CCN(C3CCCCC3)CC2)cc1 (stereo not drawn)	79.1*	-1.4	3.0	2.1
CN(CC(=O)Oc1ccc(-c2nnco2)cc1)S(=O)(=O)c1ccc(F)cc1	-3.2	7.5	0.0	10.6
